Results filed as inconclusive are left out. Activity calls are given as the source filed them. Calls come from the whole dose curve; as a rule, active = well fitted curve in the direction sought with a large enough effect; inconclusive = small, poorly fitted or top-dose-only effect, or another doubt; inactive = no such curve, though single readings can be large; an effect the other way counts as inactive or inconclusive.
Experiments:
NIH3T3 = experiment: qHTS assay to identify novel small-molecules to repurpose for Merkel cell carcinoma treatment (AID 1296009); details: MCC and control cell lines, CellTiter-Glo viability, 72 h; at 44.8 µM (top of the series) unless noted; note: nearly all actives have a fitted effect of over 60% in size
In short: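 Luminescence from CellTiter-Glo, read 10 min after addition at room temperature, reported viability following a 72 hr, 37 degree celsius treatment with NPC or MIPE compounds in titration; values normalized to plate controls.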

C33A = experiment: Primary qHTS to identify gynecologic anti-cancer compounds using libraries of approved drugs and bioactive compounds (AID 1345084); details: Gynecologic cancer cell panel viability, ATPlite luminescence, 48 h; series mostly up to 57.5 µM; note: nearly all actives have a fitted effect of over 55% in size; note: potency is the fitted concentration of half-maximal effect; for activity change, negative = cytotoxicity: % is set by controls: 0 for no effect and ±100 for the full control effect
In short: (§1)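 In this quantitative HTS, cell killing is estimated from loss of ATP-dependent luciferase light. Cells see five compound concentrations over a 48 h exposure.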

CAOV3 = experiment: as above; details: Gynecologic cancer cell panel viability, ATPlite luminescence, 48 h; series mostly up to 57.5 µM
In short: as §1

CASKI = experiment: as above; details: Gynecologic cancer cell panel viability, ATPlite luminescence, 48 h; series mostly up to 57.5 µM
In short: as §1

Es-2 = experiment: as above; details: Gynecologic cancer cell panel viability, ATPlite luminescence, 48 h; series mostly up to 57.5 µM
In short: as §1

HeLa = experiment: as above; details: Gynecologic cancer cell panel viability, ATPlite luminescence, 48 h; series mostly up to 57.5 µM
In short: as §1

Hek293T = experiment: as above; details: Gynecologic cancer cell panel viability, ATPlite luminescence, 48 h, control line for the selectivity index; series mostly up to 57.5 µM
In short: as §1

C=CC1C(O[C@@H]2O[C@H](CO)[C@@H](O)[C@H](O)[C@H]2O)OC=C(C(=O)OC)C1Cc1nccc2c1[nH]c1ccccc12 (some centres not stated)
inactive: outcome (NIH3T3) inactive [at 17.4 µM] | Potency (C33A) | Potency (CAOV3) | Potency (CASKI) | Potency (Es-2) | Potency (HeLa) | Potency (Hek293T)

COc1cc(CC(COC2OC(CO)C(O)C(O)C2O)c2cc(/C=C/CO)cc(OC)c2O)ccc1O (configuration not stated)
inactive: outcome (NIH3T3) inactive [at 17.4 µM] | Potency (C33A) | Potency (CAOV3) | Potency (CASKI) | Potency (Es-2) | Potency (HeLa) | Potency (Hek293T)

C[C@]12CCC(=O)C=C1[C@@H](O)C[C@@H]1[C@@H]2[C@@H](O)C[C@@]2(C)[C@H]1CC[C@]2(O)C(=O)CO
inactive: outcome (NIH3T3) | Potency (C33A) | Potency (CAOV3) | Potency (CASKI) | Potency (Es-2) | Potency (HeLa) | Potency (Hek293T)

N#Cc1ccc2[nH]c(O)c(-c3ccc(CN4CCOCC4)cn3)c2c1
inactive: outcome (NIH3T3) | Potency (C33A) | Potency (CAOV3) | Potency (CASKI) | Potency (Es-2) | Potency (Hek293T)

Cc1ccc(Sc2cncc3sc(C(N)=O)cc23)cc1
inactive: outcome (NIH3T3) | Potency (Es-2) | Potency (HeLa) | Potency (Hek293T)

C#C[C@]1(O)CC[C@H]2[C@@H]3CCC4=C/C(=N/O)CC[C@@H]4[C@H]3CC[C@@]21CC
inactive: outcome (NIH3T3) | Potency (CAOV3) | Potency (Es-2) | Potency (Hek293T)
active: Potency (HeLa) 14.1 µM

CCCC1=CC2=C(CO1)C(=O)C(C)(OC(=O)c1c(C)cc(OC)cc1O)C(O)C2 (configuration not stated)
inactive: outcome (NIH3T3) inactive [at 17.4 µM] | Potency (C33A) | Potency (CASKI) | Potency (Es-2) | Potency (HeLa) | Potency (Hek293T)

C=C(C)C1CC2(CO)C(=CC1=O)CCC(O)C2C (configuration not stated)
inactive: Potency (C33A) | Potency (CAOV3) | Potency (CASKI) | Potency (Es-2) | Potency (HeLa) | Potency (Hek293T)

CC1=C2[C@@H]([C@H](C)CC[C@H]2/C=C(\C)C(=O)O)[C@H](O)C1
inactive: Potency (C33A) | Potency (CAOV3) | Potency (CASKI) | Potency (Es-2) | Potency (HeLa) | Potency (Hek293T)

C[C@@H]1O[C@@H](O[C@H]2[C@H](O[C@H]3[C@H](O[C@H]4CC[C@@]5(C)C(CC[C@]6(C)C5CC=C5[C@@H]7CC(C)(C(=O)O)C[C@@H](O)[C@]7(C)CC[C@]56C)[C@@]4(C)CO)O[C@H](C(=O)O)[C@@H](O)[C@@H]3O)O[C@H](CO)[C@H](O)[C@@H]2O)[C@H](O)[C@H](O)[C@H]1O (some centres not stated)
inactive: activity change, negative = cytotoxicity (C33A) 4.66% [at 11.6 µM] | activity change, negative = cytotoxicity (CAOV3) 15.7% [at 11.6 µM] | activity change, negative = cytotoxicity (CASKI) 2.76% [at 11.6 µM] | activity change, negative = cytotoxicity (Es-2) 6.95% [at 11.6 µM] | activity change, negative = cytotoxicity (HeLa) 4.42% [at 11.6 µM] | activity change, negative = cytotoxicity (Hek293T) -2.11% [at 11.6 µM]

OC[C@H]1O[C@@H](n2cnc3c(NCc4ccc(O)cc4)ncnc32)[C@H](O)[C@@H]1O
inactive: outcome (NIH3T3) | Potency (CAOV3) | Potency (Es-2) | Potency (Hek293T)

CC(=O)N1c2ccccc2C2(O)CC3C(=O)NC(CC(C)C)C(=O)N3C12 (configuration not stated)
inactive: Potency (C33A) | Potency (CAOV3) | Potency (CASKI) | Potency (Es-2) | Potency (HeLa)

Cc1c(N2C(=O)c3ccc(C(=O)O)cc3C2=O)c(=O)n(-c2ccccc2)n1C
inactive: outcome (NIH3T3) | Potency (C33A) | Potency (CASKI) | Potency (Es-2) | Potency (HeLa) | Potency (Hek293T)

C=CC(C)(O)CC/C=C(\C)C(=O)OC1CC2(C(=O)O)CCC3(C)C(=CCC4C5(C)CCC(OC6OC(COC7OCC(O)C(O)C7O)C(O)C(OC7OCC(O)C(O)C7O)C6OC6OC(CO)C(O)C(O)C6OC6OCC(O)C(O)C6O)C(C)(C)C5CCC43C)C2CC1(C)C (configuration not stated)
inactive: activity change, negative = cytotoxicity (C33A) 0.0336% [at 6.55 µM] | activity change, negative = cytotoxicity (CAOV3) 2.82% [at 6.55 µM] | activity change, negative = cytotoxicity (CASKI) 0.559% [at 6.55 µM] | activity change, negative = cytotoxicity (Es-2) 6.29% [at 6.55 µM] | activity change, negative = cytotoxicity (HeLa) 13.4% [at 6.55 µM] | activity change, negative = cytotoxicity (Hek293T) -1.17% [at 6.55 µM]

C=CC(C)(O)CC/C=C(\C)C(=O)OCC1OC(OC2CCC3(C)C(CCC4(C)C3CC=C3C5CC(C)(C)C(O)CC5(C(=O)O)CCC34C)C2(C)C)C(O)C(OC2OC(CO)C(O)C(OC3OC(CO)C(O)C(OC4OC(COC5OC(CO)C(O)C(O)C5O)C(O)C(O)C4O)C3O)C2O)C1O (configuration not stated)
inactive: outcome (NIH3T3) inactive [at 9.27 µM] | activity change, negative = cytotoxicity (C33A) 4.36% [at 6.55 µM] | activity change, negative = cytotoxicity (CASKI) 11.9% [at 6.55 µM] | activity change, negative = cytotoxicity (Es-2) 0.769% [at 6.55 µM] | activity change, negative = cytotoxicity (HeLa) 3.26% [at 6.55 µM] | activity change, negative = cytotoxicity (Hek293T) 3.14% [at 6.55 µM]

CC(=O)O[C@H]1CC[C@@]2(CI)C(=CC[C@@H]3[C@@H]2CC[C@]2(C)[C@@H]([C@H](C)CCCC(C)C)CC[C@@H]32)C1
inactive: outcome (NIH3T3) inactive [at 9.27 µM] | activity change, negative = cytotoxicity (C33A) 15% [at 11.6 µM] | activity change, negative = cytotoxicity (CASKI) -2.47% [at 11.6 µM] | activity change, negative = cytotoxicity (Es-2) -1.33% [at 11.6 µM] | activity change, negative = cytotoxicity (HeLa) 10.9% [at 11.6 µM] | activity change, negative = cytotoxicity (Hek293T) 4.14% [at 11.6 µM]

CON(C)C(=O)N1N=C(c2cc(F)ccc2F)S[C@@]1(CCCN)c1ccccc1
inactive: Potency (C33A)

COC1CCCC/C(C)=C/C2C=C(C)C(C)C3C(CC(C)C)NC(=O)C23C(=O)C1 (configuration not stated)
inactive: outcome (NIH3T3) inactive [at 17.4 µM] | Potency (C33A) | Potency (CASKI) | Potency (HeLa) | Potency (Hek293T)

CC(C)(C)c1cc(CN2CCN(CC(O)c3ccc(Cl)cc3)CC2)cc(C(C)(C)C)c1O (configuration not stated)
inactive: outcome (NIH3T3) | Potency (C33A) | Potency (Es-2) | Potency (HeLa) | Potency (Hek293T)

O=C(COc1ccc(Cl)cc1)NC1CCC(NC(=O)COc2ccc(Cl)cc2)CC1 (configuration not stated)
inactive: Potency (C33A) | Potency (CAOV3) | Potency (CASKI) | Potency (Es-2) | Potency (HeLa) | Potency (Hek293T)

Nc1nc(CC(=O)Nc2ccc(CCNCC(O)c3ccccc3)cc2)cs1 (configuration not stated)
inactive: outcome (NIH3T3) | Potency (C33A) | Potency (CASKI) | Potency (Es-2) | Potency (HeLa) | Potency (Hek293T)

COc1ccc([C@@H]2N[C@H](C(=O)O)Cc3c2[nH]c2ccccc32)cc1CN1CCN(c2ccccc2F)CC1
inactive: outcome (NIH3T3) | Potency (C33A) | Potency (CASKI) | Potency (Es-2) | Potency (HeLa) | Potency (Hek293T)

— PubChem BioAssay (NCATS)
